# Data published in PubChem BioAssay (NCI).
# About 79,000 compounds went through this panel and 15% of them were active in at least one assay; those are over-represented in the sample as a whole. A number with no mark means an inactive call. Cut-off read from the data, not from the text of the source: active = growth inhibition above about 70%; inactive = the rest.
# Test: NCI Yeast Anticancer Drug Screen. Data for the sgs1 mgt1 strain (AID 161);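 note: 0% = growth of cultures given vehicle only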
# Conditions: S. cerevisiae sgs1 mgt1 strain, at 50.0 µM, stronger effect = higher value
# How it was run: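 Read-out: growth inhibition vs vehicle controls. Cells: mutant yeast strain deficient in DNA damage repair.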
row,SMILES,growth inhibition
1,O=C(O)C(c1ccccc1)C(O)C1CCCCC1 (stereo not given),-1.15%
2,CC(C)C1NC(C(=O)O)C(C)(C)S1 (stereo not given),-1.6%
3,CCOC(=O)C(=O)Cc1ccccc1[N+](=O)[O-],7.75%
4,CC(O)CCNC(=O)c1ccccc1 (stereo not given),-11.3%
5,O=c1nc(Oc2ccccc2)nc2ccc(Cl)nn12,6.95%
6,CS(=O)(=O)Nc1cccc(C(=O)NN)c1,-3.4%
7,C[C@]12CCC(=O)C(O)=C1CCC2=O,-5.3%
8,CC1=Nc2ccccc2S/C1=C(/C)NN,0.2%
9,CC(C)(C)NC(=O)NCC1CCCC1NC(=O)NC(C)(C)C (stereo not given),3.65%
10,O=c1c2ccccc2c(=O)n2n1C1CCC2C1,-7.9%
11,O=C(Nc1cc(Cl)ccc1Cl)c1ccc(Cl)cc1,4.45%
12,CCOC(=O)Nc1ccn(C2OC(COC(C)=O)C(OC(C)=O)C2OC(C)=O)c(=O)n1 (stereo not given),15.1%
13,CC(C)NCC1CCCO1 (stereo not given),-16.4%
14,CSc1nc(Br)nc2c1ncn2C1CC(Oc2ccc(C)cc2)C(COc2ccc(C)cc2)O1 (stereo not given),22.1%
15,CCC1CCCCCC1=O (stereo not given),-18.6%
16,CS(=O)(=O)CC(O)(c1ccc(Cl)cc1)c1ccccn1 (stereo not given),-6.55%
17,Cc1cc(=O)n(-c2ccc(-c3ccc(-n4c(C)c(C(=O)O)c(C)cc4=O)cc3)cc2)c(C)c1C(=O)O,19.3%
18,COc1ccc(C(C)=O)cc1CO/N=C1\CSCc2ccccc21,34.5%
19,O=C(CC/[N+]([O-])=C/c1ccccc1)OCc1ccccc1,1.3%
20,O=C1OC(c2ccc([N+](=O)[O-])cc2)=N/C1=C\c1ccc(Cl)c(Cl)c1,43.6%

row,SMILES,growth inhibition
1,CCOC(=O)C(C)(Cc1ccco1)C(=O)OCC,-5.2%
2,CC(=O)c1cccc(NC(=O)Oc2ccc(Cl)cc2Cl)c1,3.25%
3,CCOC(=O)c1[nH]n(-c2ccccc2)c(=O)c1/C=N/C(=S)Nc1ccccc1,-16.6%
4,CCOC(=O)NN(C(=O)OCC)C(C)(C)C(C)=O,5.15%
5,CCOC(=O)C(=CC(C)(C)C)C(=O)OCC,2.8%
6,Cc1ccc(NC(=S)SCc2ccc([N+](=O)[O-])cc2)cc1C,8.6%
7,O=C(Cc1ccccc1)Nc1ccccc1,2.45%
8,COC(=O)Nc1c2c(nc3ccccc13)-c1ccccc1C(C)(C)C2OC (stereo not given),58.1%
9,N=c1c2ccccc2nc2oc3ccccc3n12,7.7%
10,CCCCCOS(C)(=O)=O,4.85%
11,NC(=S)N/N=C/c1ccc2c(c1)OCO2,9%
12,O=C1NC(=O)C(=Nc2cccc3c(=O)[nH][nH]c(=O)c23)C(c2nc3ccccc3s2)C1=O (stereo not given),-12.8%
13,COC(=O)/C(=C\c1ccccc1[N+](=O)[O-])c1ccc2c(c1)OCO2,3.2%
14,CN=C(N)SCCCCCCSC(N)=NC,16.6%
15,Cn1c(=S)[nH]c2cc(Cl)c(Cl)cc21,0.55%
16,Cc1n(C)nn[n+]1C,-2.65%
17,CCOC(=O)c1cc(CC)sc1N,10.7%
18,CNS(=O)(=O)c1ccc(N)cc1,2.8%
19,N#CCCOCCNCCSC(=O)c1ccccc1,12.4%
20,CCOC1(C)OC2OC(COC(C)=O)C(OC(C)=O)C(OC(N)=O)C2O1 (stereo not given),-5.75%

# Test: NCI Yeast Anticancer Drug Screen. Data for the cln2 rad14 strain (AID 165);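 note: 0% = growth equal to vehicle treated cultures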
# Conditions: S. cerevisiae cln2 rad14 strain, at 50.0 µM, stronger effect = higher value
# How it was run: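 Each compound was tested on cln2 rad14 yeast. Inhibition of growth was calculated against vehicle-exposed controls.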
row,SMILES,growth inhibition
1,O=C(O)C(c1ccccc1)C(O)C1CCCCC1 (stereo not given),-13.1%
2,CC(C)C1NC(C(=O)O)C(C)(C)S1 (stereo not given),4.05%
3,CCOC(=O)C(=O)Cc1ccccc1[N+](=O)[O-],-3.95%
4,CC(O)CCNC(=O)c1ccccc1 (stereo not given),-25.8%
5,O=c1nc(Oc2ccccc2)nc2ccc(Cl)nn12,5.7%
6,CS(=O)(=O)Nc1cccc(C(=O)NN)c1,-11.3%
7,C[C@]12CCC(=O)C(O)=C1CCC2=O,-14.9%
8,CC1=Nc2ccccc2S/C1=C(/C)NN,15.6%
9,CC(C)(C)NC(=O)NCC1CCCC1NC(=O)NC(C)(C)C (stereo not given),-5.45%
10,O=c1c2ccccc2c(=O)n2n1C1CCC2C1,-3.75%
11,O=C(Nc1cc(Cl)ccc1Cl)c1ccc(Cl)cc1,-44%
12,CCOC(=O)Nc1ccn(C2OC(COC(C)=O)C(OC(C)=O)C2OC(C)=O)c(=O)n1 (stereo not given),-46.4%
13,CC(C)NCC1CCCO1 (stereo not given),4.9%
14,CSc1nc(Br)nc2c1ncn2C1CC(Oc2ccc(C)cc2)C(COc2ccc(C)cc2)O1 (stereo not given),18.6%
15,CCC1CCCCCC1=O (stereo not given),-25.4%
16,CS(=O)(=O)CC(O)(c1ccc(Cl)cc1)c1ccccn1 (stereo not given),-21.6%
17,Cc1cc(=O)n(-c2ccc(-c3ccc(-n4c(C)c(C(=O)O)c(C)cc4=O)cc3)cc2)c(C)c1C(=O)O,24.1%
18,COc1ccc(C(C)=O)cc1CO/N=C1\CSCc2ccccc21,22.4%
19,O=C(CC/[N+]([O-])=C/c1ccccc1)OCc1ccccc1,12%
20,O=C1OC(c2ccc([N+](=O)[O-])cc2)=N/C1=C\c1ccc(Cl)c(Cl)c1,28.1%

row,SMILES,growth inhibition
1,CCOC(=O)C(C)(Cc1ccco1)C(=O)OCC,-33.5%
2,CC(=O)c1cccc(NC(=O)Oc2ccc(Cl)cc2Cl)c1,1%
3,CCOC(=O)c1[nH]n(-c2ccccc2)c(=O)c1/C=N/C(=S)Nc1ccccc1,-11.8%
4,CCOC(=O)NN(C(=O)OCC)C(C)(C)C(C)=O,-29.2%
5,CCOC(=O)C(=CC(C)(C)C)C(=O)OCC,14.8%
6,Cc1ccc(NC(=S)SCc2ccc([N+](=O)[O-])cc2)cc1C,-8.9%
7,O=C(Cc1ccccc1)Nc1ccccc1,-0.3%
8,COC(=O)Nc1c2c(nc3ccccc13)-c1ccccc1C(C)(C)C2OC (stereo not given),-7.7%
9,N=c1c2ccccc2nc2oc3ccccc3n12,13.2%
10,CCCCCOS(C)(=O)=O,-36.5%
11,NC(=S)N/N=C/c1ccc2c(c1)OCO2,47.4%
12,O=C1NC(=O)C(=Nc2cccc3c(=O)[nH][nH]c(=O)c23)C(c2nc3ccccc3s2)C1=O (stereo not given),8.7%
13,COC(=O)/C(=C\c1ccccc1[N+](=O)[O-])c1ccc2c(c1)OCO2,-38.5%
14,CN=C(N)SCCCCCCSC(N)=NC,26.1%
15,Cn1c(=S)[nH]c2cc(Cl)c(Cl)cc21,-21.7%
16,Cc1n(C)nn[n+]1C,-24.1%
17,CCOC(=O)c1cc(CC)sc1N,-10.2%
18,CNS(=O)(=O)c1ccc(N)cc1,-27.2%
19,N#CCCOCCNCCSC(=O)c1ccccc1,6.65%
20,CCOC1(C)OC2OC(COC(C)=O)C(OC(C)=O)C(OC(N)=O)C2O1 (stereo not given),-34%
